Results filed as inconclusive are left out. Where a call stands in place of a potency, no number is given. The source made the active and inactive calls. Calls follow the shape of the dose curve; as a rule, active = well fitted cell-killing curve with a large enough effect in the repeat runs; inconclusive = weak or mixed curves, or effect the other way; inactive = no such curve, though single readings can be large or run the other way.
experiment: qHTS assay to identify small molecule agonists of the RXR signaling pathway - cell viability counter screen (AID 1159529); settings: RXR-alpha-bla HEK293T viability, CellTiter-Glo, 16 h; series mostly up to 76.8 µM; also: nearly all actives have a fitted effect of over 50% in size
Text: National Center for Advancing Translational Sciences [NCATS]
NIH Chemical Genomics Center [NCGC]
U.S. Environmental Protection Agency [EPA]
National Institutes of Environmental Health Sciences [NIEHS]
National Toxicology Program [NTP]
U.S. Food and Drug Administration [FDA]
The Retinoid X receptor (RXR), a nuclear hormone receptor expressed in liver, spleen, placenta, epidermis, central nervous system. These receptors are able to form homo and heterodimers with other nuclear receptors and due to this heterodimerizing ability, RXR functions as master regulators producing diverse physiological effects. Three subtypes of RXR exist; alpha, beta and gamma. Retinoid X receptor alpha (RXR-alpha) has potential roles in metabolic signaling pathways, skin alopecia, dermal cysts, cardiac development, insulin sensitization etc. Therefore screening environmental chemicals on RXR-alpha signaling can be used for the studies focused on such therapeutic applications. For quantification of RXR-alpha ligands signaling, GeneBLAzer RXR alpha-UAS-bla HEK 293T (Life Technologies, Carlsbad, CA) cells containing a beta-lactamase reporter-gene under control of Retinoid X receptor-alpha response element were used to screen Tox21 10K library. The cytotoxicity of the Tox21 compound library against the RXR-alpha HEK 293T cell line was tested in parallel by measuring cell viability using CellTiter-Glo assay (Promega Corporation, Madison, WI) in the same wells.
Tox21 Assay Protocol Summary:
RXR-alpha HEK 293T cells were dispensed at 2,000 cells/6 uL of assay medium containing 2% charcoal-stripped FBS using a Multidrop Combi (ThermoFisher Scientific, Waltham, MA) dispenser. The assay was performed in black wall/clear-bottom 1536-well plates (Greiner Bio-One North America Inc. Monroe, NC). Tetraoctyl ammonium bromide was used as a positive control in the cytotoxicity screen. After the assay plates were incubated at 37 C and 5% CO2 for 5 hr, 23 nL of compounds dissolved in DMSO, positive control or DMSO only were transferred to the assay plate by a Pintool station (Kalypsys, San Diego, CA). The assay plates were incubated at 37 C and 5% CO2 for 16 hr. One uL of LiveBLAzer B/G FRET substrate (Life Technologies) was added using a Flying Reagent Dispenser (FRD) (Aurora Discovery, San Diego, CA) and the plates were incubated at room temperature for 2 hr. Fluorescence intensity (405 nm excitation, 460/530 nm emission) was measured using an Envision plate reader (PerkinElmer, Shelton, CT). For cytotoxicity, 4 uL/well of CellTiter-Glo reagent was added into the assay plates using an FRD. After 30 min incubation at room temperature, the luminescence intensity was measured using a ViewLux plate reader (PerkinElmer).
Potency is read from the fitted curve at half-maximal effect.

Structure (SMILES)	Potency	activity change, negative = cytotoxicity
O=[N+]([O-])c1ccc(CCO)cc1	inactive	–
CC(C)(O)Cc1ccccc1	inactive	–
CCCCc1ccc(N)cc1	inactive	–
CCCCC=O	inactive	–
Cc1ccc(N)cc1[N+](=O)[O-]	inactive	–
CC12CCC(CC1=O)C2(C)C (stereo not given)	inactive	–
c1cc(CN2CCCCC2)cc(OCCCNc2nc3ccccc3s2)c1	inactive	–
CO[Si](CCCNCCC[Si](OC)(OC)OC)(OC)OC	inactive	–
COCCOC(=O)CC#N	inactive	–
Oc1ccc2c(c1)OC[C@@H](N1CCC(O)(c3ccc(F)cc3)CC1)[C@H]2O	inactive	–
CCCCCCCCN(C)CCCCCCCC	inactive	–
OC[C@H]1O[C@@H]2O[C@H]3[C@H](O)[C@@H](O)[C@@H](O[C@H]4[C@H](O)[C@@H](O)[C@@H](O[C@H]5[C@H](O)[C@@H](O)[C@@H](O[C@H]6[C@H](O)[C@@H](O)[C@@H](O[C@H]7[C@H](O)[C@@H](O)[C@@H](O[C@H]8[C@H](O)[C@@H](O)[C@@H](O[C@H]9[C@H](O)[C@@H](O)[C@@H](O[C@H]1[C@H](O)[C@H]2O)O[C@@H]9CO)O[C@@H]8CO)O[C@@H]7CO)O[C@@H]6CO)O[C@@H]5CO)O[C@@H]4CO)O[C@@H]3CO	inactive	–
CC(C)[N+](C)(C)CC(O)COc1cccc2ccccc12 (stereo not given)	inactive	–
COc1ccc2cc(C=O)ccc2c1	inactive	–
CC(=O)OC(C)(C)C	inactive	–
CC(C)[C@H](N)C(=O)OCCOCn1cnc2c(=O)[nH]c(N)nc21	inactive	–
CCN(CC)C(=O)c1ccc(O)c(OC)c1	inactive	–
O=C(O)CCNC(=O)c1ccc(N=Nc2ccc(O)c(C(=O)O)c2)cc1	inactive	–
CCCC(C)C(=O)O (stereo not given)	18.7 µM (active)	–
Nc1ccn(C2CO[C@H](CO)O2)c(=O)n1 (stereo not given in full)	inactive	–

Structure (SMILES)	Potency	activity change, negative = cytotoxicity
C=CCOCC(O)CS(=O)(=O)O (stereo not given)	inactive	–
CC/C=C\C#N	inactive	–
CN(C)C(=O)C(CCN1CCC(O)(c2ccc(Cl)cc2)CC1)(c1ccccc1)c1ccccc1	inactive	–
C1COCCO1	inactive	–
CCn1cc(C(=O)O)c(=O)c2cc(F)c(N3CCN(C)CC3)cc21	–	6.61% [at 15.8 µM] (inactive)
O=C(CCOCCOCCOCCOCCC(=O)Nc1c(I)cc(I)c(C(=O)O)c1I)Nc1c(I)cc(I)c(C(=O)O)c1I	inactive	–
CCC(=O)Nc1cccc(N)c1	inactive	–
CCCCCCC(CCCCCCCCCCC(=O)OCC(COC(C)=O)OC(C)=O)OC(C)=O (stereo not given)	inactive	–
CCC(C)OC(=O)N1CCCCC1CCO (stereo not given)	inactive	–
O=C(O)/C=C/c1ccc(/C=C/C(=O)O)cc1	inactive	–
OCC(CO)(CO)COCC(CO)(CO)CO	inactive	–
OC1OC[C@@H](O)[C@H](O)[C@H]1O (stereo not given in full)	inactive	–
Nc1cc(C(Cl)=C(Cl)Cl)c(S(N)(=O)=O)cc1S(N)(=O)=O	inactive	–
NC(CS)C(=O)O (stereo not given)	inactive	–
CCCCC1CCCCC(=O)O1 (stereo not given)	inactive	–
CCCCCOC(=O)Nc1nc(=O)n([C@@H]2O[C@H](C)[C@@H](O)[C@H]2O)cc1F	inactive	–
CC(C)(O)C(=O)c1ccc(OCCO)cc1	inactive	–
CCOC(=O)Cn1c(=O)sc2cccc(Cl)c21	inactive	–
COc1cc(C(=O)N2CCOCC2)cc(OC)c1OC	inactive	–
C#CC(O)C(CC)CCCC (stereo not given)	inactive	–

Source: PubChem BioAssay (Tox21)
